Results published in PubChem BioAssay AID1159580 (chemical genetic matrix, 2015).
Among all 5,500 compounds or so, about 2,000 (36%) were called active. Inconclusive results (about 18%) are left out. No stated cut-off is given here; in the data, active means normalized growth mostly below about 0.91 (no sharp cut-off); inconclusive means no clear call, values can overlap the other calls; inactive means mostly above about 0.92. The list shows a part of the results.

Test: chemical genetic growth profiling, strain panel (AID 1159580);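 further: tested at 20 µM; growth read once vehicle control cultures reached saturation at 30 °C; 1 = growth at the plate median or of vehicle wells; lower values mean less growth of the strain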
Conditions: S. cerevisiae deletion strains, growth OD

Measured: normalized growth

CC(C(=O)O)[C@H]1CCC2C3CC=C4C[C@@H](O)CC[C@]4(C)C3CC[C@@]21C (stereo not given in full)
inactive: locus YAL021C, strain ccr4, hits give low values 0.939 | locus YAL030W, strain snc1, hits give low values 1.03 | locus YBL061C, strain skt5, hits give low values 1.03 | locus YBR009C, strain hhf1, hits give low values 0.979 | locus YBR023C, strain chs3, hits give low values 1 | locus YBR171W, strain sec66, hits give low values 1.02 | locus YBR231C, strain swc5, hits give low values 1.04 | locus YBR279W, strain paf1, hits give low values 1.02 | locus YCL011C, strain gbp2, hits give low values 1.03 | locus YCL016C, strain dcc1, hits give low values 0.977 | locus YCL061C, strain MRC1, hits give low values 1 | locus YCL069W, strain vba3, hits give low values 1.03 | locus YCR088W, strain abp1, hits give low values 1.04 | locus YDL005C, strain med2, hits give low values 1.05 | locus YDL040C, strain nat1, hits give low values 1.04 | locus YDR001C, strain nth1, hits give low values 1.04 | locus YDR069C, strain doa4, hits give low values 0.988 | locus YDR159W, strain sac3, hits give low values 1.04 | locus YDR297W, strain sur2, hits give low values 1.02 | locus YDR334W, strain swr1, hits give low values 1.05 | locus YDR335W, strain msn5, hits give low values 1.02 | locus YEL003W, strain gim4, hits give low values 1.02 | locus YEL037C, strain rad23, hits give low values 1.03 | locus YEL061C, strain CIN8 (second series), hits give low values 1.05 | locus YER015W, strain faa2, hits give low values 1.01 | locus YER016W, strain bim1, hits give low values 1.04 | locus YER111C, strain swi4, hits give low values 1.02 | locus YER155C, strain BEM2 (second series), hits give low values 1.08 | locus YFR010W, strain ubp6, hits give low values 0.953 | locus YGL167C, strain pmr1, hits give low values 1.03 | locus YGL173C, strain kem1, hits give low values 0.981 | locus YGL227W, strain vid30, hits give low values 1.04 | locus YGL240W, strain doc1, hits give low values 1.03 | locus YGL253W, strain hxk2, hits give low values 0.989 | locus YHR013C, strain ard1, hits give low values 1.04 | locus YHR027C, strain rpn1, hits give low values 1.02 | locus YHR030C, strain SLT2, hits give low values 1.04 | locus YHR079C, strain IRE1, hits give low values 1.03 | locus YHR142W, strain chs7, hits give low values 0.967 | locus YJL092W, strain hpr5, hits give low values 1.02 | locus YJL095W, strain BCK1 (second series), hits give low values 1.03 | locus YJL095W, strain BCK1, hits give low values 1.02 | locus YJL115W, strain asf1, hits give low values 1.04 | locus YJL129C, strain trk1, hits give low values 1.03 | locus YJL154C, strain vps35, hits give low values 1.04 | locus YJL164C, strain tpk1, hits give low values 0.973 | locus YJL166W, strain qcr8, hits give low values 0.97 | locus YJL187C, strain SWE1, hits give low values 1.01 | locus YJR066W, strain TOR1, hits give low values 0.98 | locus YKL160W, strain elf1, hits give low values 1 | locus YKR026C, strain gcn3, hits give low values 1.04 | locus YKR091W, strain srl3, hits give low values 1.05 | locus YLL001W, strain dnm1, hits give low values 1.01 | locus YLL026W, hits give low values 1.03 | locus YLL041C, strain sdh2, hits give low values 1.03 | locus YLR027C, strain aat2, hits give low values 1.01 | locus YLR113W, strain HOG1, hits give low values 1.06 | locus YLR221C, strain rsa3, hits give low values 0.996 | locus YLR258W, strain gsy2, hits give low values 1.02 | locus YLR320W, strain mms22, hits give low values 0.919 | locus YLR342W, strain FKS1, hits give low values 1.03 | locus YLR357W, strain rsc2, hits give low values 1.1 | locus YLR370C, strain arc18, hits give low values 1.01 | locus YLR384C, strain iki3, hits give low values 1.04 | locus YML120C, strain ndi1, hits give low values 1.01 | locus YMR058W, strain fet3, hits give low values 1 | locus YMR125W, strain sto1, hits give low values 1.03 | locus YMR129W, hits give low values 1.03 | locus YMR205C, strain PFK2, hits give low values 1.02 | locus YMR231W, strain pep5, hits give low values 1.02 | locus YNL071W, strain lat1, hits give low values 0.989 | locus YNL183C, strain NPR1, hits give low values 0.971 | locus YNL209W, strain ssb2, hits give low values 1.03 | locus YNL248C, strain rpa49, hits give low values 0.963 | locus YNL322C, strain KRE1 (second series), hits give low values 1.06 | locus YNR049C, strain mso1, hits give low values 1.05 | locus YOR001W, strain rrp6, hits give low values 0.997 | locus YOR070C, strain gyp1, hits give low values 0.962 | locus YOR080W, strain dia2, hits give low values 1.03 | locus YOR083W, strain WHI5, hits give low values 0.983 | locus YOR106W, strain vam3, hits give low values 1.01 | locus YOR231W, strain MKK1, hits give low values 1.06 | locus YOR265W, strain rbl2, hits give low values 1.02 | locus YOR270C, strain vph1, hits give low values 0.961 | locus YOR290C, strain snf2, hits give low values 0.995 | locus YPL051W, strain arl3, hits give low values 0.963 | locus YPL078C, strain atp4, hits give low values 1 | locus YPL240C, strain hsp82, hits give low values 1.04 | locus YPL256C, strain CLN2, hits give low values 1.06
active: locus YAL026C, strain drs2, hits give low values 0.627 | locus YDR137W, strain rgp1, hits give low values 0.562 | locus YDR195W, strain ref2 1.35 [resistant] | locus YDR392W, strain spt3, hits give low values 0.733 | locus YLR262C, strain YPT6 (second series), hits give low values 0.485 | locus YPL106C, strain sse1, hits give low values 1.26 [resistant]
